# Results as given in PubChem BioAssay.
# Active and inactive are the calls of the source.
# What was measured:
# [1] = small molecules captured by biotinylated probe aFSTL3 – biochemical, small-molecule microarray, fluorescence 635/667, stem cell growth factor project, primary screen (AID 1064); conditions: higher = more signal;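 also: measures binding of the biotinylated anti-FSTL3 antibody to printed compounds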
# [2] = binders from COS7 lysate, DM2A8 probe, primary screen, torsin A project, cell lysate, small-molecule microarray, fluorescence 635/667 (AID 1065); conditions: higher = more signal, COS7 lysate expressing mutant human TOR1A
# [3] = small molecules captured by biotinylated probe aFGF2 – biochemical, small-molecule microarray, fluorescence 635/667, stem cell growth factor project, primary screen (AID 1067); conditions: higher = more signal;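 also: measures binding of biotinylated aFGF2 protein to printed compounds on slides; z-score merges feature fluorescence and signal-to-noise across triplicate slides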
# [4] = small molecules captured by biotinylated probe aFGF10 – biochemical, small-molecule microarray, fluorescence 635/667, stem cell growth factor project, primary screen (AID 1071); conditions: higher = more signal;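 also: score merges 667 nm spot intensity and signal to noise from triplicate slides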
# [5] = biological target: Neurogenic locus notch homolog protein 2 (Homo sapiens) (UniProt Q04721); assay: small molecules binding Notch2 protein – biochemical, small-molecule microarray, 635 nm fluorescence, stem cell growth factors, primary screen (AID 1073); conditions: higher = more signal
# [6] = biological target: Pro-neuregulin-1, membrane-bound isoform (Homo sapiens) (UniProt Q02297); assay: small molecules binding neuregulin-1 protein – biochemical, small-molecule microarray, fluorescence 635/667, psychiatric disease protein project, primary screen (AID 1075); conditions: NRG1 binding, 635 nm fluorescence, higher = more signal;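 also: score combines 667 nm spot fluorescence with signal to noise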
# [7] = test system: Neuregulin-1 EGF-like domain; assay: small molecules binding NRG1 EGF domain – biochemical, small-molecule microarray, 635 nm fluorescence, primary screen (AID 1081); conditions: higher = more signal;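 also: binding of the protein to compounds printed on small-molecule microarray slides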
# [8] = FRG1 expression reporter modulators in myotubes – cell-based, C2C12 myotubes, firefly/Renilla luciferase, luminescence, FRG1 inhibition for FSHD, primary screen (AID 1084); conditions: FRG1 promoter luciferase, higher = more signal, called active from +8 up or from −8 down
# [9] = small molecules captured by biotinylated probe aFST – biochemical, small-molecule microarray, fluorescence 635/667, stem cell growth factor project, primary screen (AID 1086); conditions: higher = more signal;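 also: score merges 667 nm fluorescence with signal-to-noise of each printed compound spot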
# [10] = binders of probe aHhip on microarray, primary screen, stem cell growth factor project, biochemical, small-molecule microarray, fluorescence 635/667 (AID 1087); conditions: higher = more signal;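 also: score merges spot fluorescence at 667nm with spot signal to noise ratio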
# [11] = test system: PRMT1 (protein arginine N-methyltransferase 1); assay: small molecules binding arginine methyltransferase PRMT1 – biochemical, small-molecule microarray, 635 nm fluorescence, primary screen (AID 1088); conditions: higher = more signal;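 also: binding of Prmt1 protein to compounds spotted on small-molecule microarray slides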
# [12] = growth effects on S. cerevisiae YJM789 – YJM789 clinical isolate, OD600, 24 h, basal, primary screen (AID 1089); conditions: higher = more signal, called active from +8 up or from −8 down;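 also: growth of clinical yeast isolate S. cerevisiae YJM 789 seeded 1000 cells per well; test concentration not given here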
# [13] = S. pombe growth modifiers, basal conditions – strain 972, OD600, 24 h, no modulator, primary screen (AID 1090);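 also: basal condition with compound alone and no growth modifier present; test concentration not given here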; conditions: S. pombe 972 growth, higher = more signal, called active from +8 up or from −8 down
# [14] = budding yeast growth modifiers under rapamycin – strain BY4716, OD600, 96 h, primary screen (AID 1091); also: test concentration not given here; conditions: S. cerevisiae BY4716 + rapamycin, higher = more signal, called active from +8 up or from −8 down
# [15] = biological target: Torsin-1A-interacting protein 2 (Homo sapiens) (UniProt Q8NFQ8); assay: small molecules binding lysate-expressed LULL1 – cell lysate, human LULL1 lysate, 635/667 nm fluorescence, primary screen (AID 1092); conditions: small-molecule microarray, hLULL1 lysate binding, 635 nm fluorescence; higher = more signal;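 also: probe is lysate of COS7 cells overexpressing human LULL1; score merges per-feature 667 nm fluorescence with signal-to-noise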
# [16] = optical density change of DRC41 E. coli – strain DRC41, OD650, 24 h, E. coli filamentation project, primary screen (AID 1093);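 also: MC1000 strain lacking acrAB efflux and sulA so SOS filamentation is blocked; test concentration not given here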; conditions: E. coli DRC41 growth, higher = more signal, called active from +8 up or from −8 down
# [17] = probe aLefty2 binding to arrayed compounds – biochemical, biotinylated probe, 635/667 nm fluorescence, primary screen (AID 1094); conditions: small-molecule microarray, higher = more signal;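 also: score merges spot fluorescence near 667 nm with spot signal-to-noise ratio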
# [18] = test system: Noggin (protein binding on small-molecule microarray); assay: small molecules binding Noggin protein – biochemical, 635/667 nm fluorescence, primary screen (AID 1095); conditions: 635 nm fluorescence, higher = more signal;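 also: score merges 667 nm feature fluorescence with signal to noise over triplicate slides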
# [19] = biological target: Neurogenic locus notch homolog protein 3 (Homo sapiens) (UniProt Q9UM47); assay: small molecules binding NOTCH3 protein – biochemical, 635/667 nm fluorescence, primary screen (AID 1096); conditions: small-molecule microarray, 635 nm fluorescence, higher = more signal
# [20] = probe aEGFR binding to arrayed compounds – biochemical, biotinylated probe, 635/667 nm fluorescence, primary screen (AID 1097); conditions: small-molecule microarray, higher = more signal;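 also: probe is a biotinylated anti-EGFR antibody binding compounds printed on slides; score combines fluorescence near 667 nm and signal to noise of each spot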
# Chain of Neurogenic locus notch homolog protein 3 (Homo sapiens) (Q9UM47 whole entry, looked up): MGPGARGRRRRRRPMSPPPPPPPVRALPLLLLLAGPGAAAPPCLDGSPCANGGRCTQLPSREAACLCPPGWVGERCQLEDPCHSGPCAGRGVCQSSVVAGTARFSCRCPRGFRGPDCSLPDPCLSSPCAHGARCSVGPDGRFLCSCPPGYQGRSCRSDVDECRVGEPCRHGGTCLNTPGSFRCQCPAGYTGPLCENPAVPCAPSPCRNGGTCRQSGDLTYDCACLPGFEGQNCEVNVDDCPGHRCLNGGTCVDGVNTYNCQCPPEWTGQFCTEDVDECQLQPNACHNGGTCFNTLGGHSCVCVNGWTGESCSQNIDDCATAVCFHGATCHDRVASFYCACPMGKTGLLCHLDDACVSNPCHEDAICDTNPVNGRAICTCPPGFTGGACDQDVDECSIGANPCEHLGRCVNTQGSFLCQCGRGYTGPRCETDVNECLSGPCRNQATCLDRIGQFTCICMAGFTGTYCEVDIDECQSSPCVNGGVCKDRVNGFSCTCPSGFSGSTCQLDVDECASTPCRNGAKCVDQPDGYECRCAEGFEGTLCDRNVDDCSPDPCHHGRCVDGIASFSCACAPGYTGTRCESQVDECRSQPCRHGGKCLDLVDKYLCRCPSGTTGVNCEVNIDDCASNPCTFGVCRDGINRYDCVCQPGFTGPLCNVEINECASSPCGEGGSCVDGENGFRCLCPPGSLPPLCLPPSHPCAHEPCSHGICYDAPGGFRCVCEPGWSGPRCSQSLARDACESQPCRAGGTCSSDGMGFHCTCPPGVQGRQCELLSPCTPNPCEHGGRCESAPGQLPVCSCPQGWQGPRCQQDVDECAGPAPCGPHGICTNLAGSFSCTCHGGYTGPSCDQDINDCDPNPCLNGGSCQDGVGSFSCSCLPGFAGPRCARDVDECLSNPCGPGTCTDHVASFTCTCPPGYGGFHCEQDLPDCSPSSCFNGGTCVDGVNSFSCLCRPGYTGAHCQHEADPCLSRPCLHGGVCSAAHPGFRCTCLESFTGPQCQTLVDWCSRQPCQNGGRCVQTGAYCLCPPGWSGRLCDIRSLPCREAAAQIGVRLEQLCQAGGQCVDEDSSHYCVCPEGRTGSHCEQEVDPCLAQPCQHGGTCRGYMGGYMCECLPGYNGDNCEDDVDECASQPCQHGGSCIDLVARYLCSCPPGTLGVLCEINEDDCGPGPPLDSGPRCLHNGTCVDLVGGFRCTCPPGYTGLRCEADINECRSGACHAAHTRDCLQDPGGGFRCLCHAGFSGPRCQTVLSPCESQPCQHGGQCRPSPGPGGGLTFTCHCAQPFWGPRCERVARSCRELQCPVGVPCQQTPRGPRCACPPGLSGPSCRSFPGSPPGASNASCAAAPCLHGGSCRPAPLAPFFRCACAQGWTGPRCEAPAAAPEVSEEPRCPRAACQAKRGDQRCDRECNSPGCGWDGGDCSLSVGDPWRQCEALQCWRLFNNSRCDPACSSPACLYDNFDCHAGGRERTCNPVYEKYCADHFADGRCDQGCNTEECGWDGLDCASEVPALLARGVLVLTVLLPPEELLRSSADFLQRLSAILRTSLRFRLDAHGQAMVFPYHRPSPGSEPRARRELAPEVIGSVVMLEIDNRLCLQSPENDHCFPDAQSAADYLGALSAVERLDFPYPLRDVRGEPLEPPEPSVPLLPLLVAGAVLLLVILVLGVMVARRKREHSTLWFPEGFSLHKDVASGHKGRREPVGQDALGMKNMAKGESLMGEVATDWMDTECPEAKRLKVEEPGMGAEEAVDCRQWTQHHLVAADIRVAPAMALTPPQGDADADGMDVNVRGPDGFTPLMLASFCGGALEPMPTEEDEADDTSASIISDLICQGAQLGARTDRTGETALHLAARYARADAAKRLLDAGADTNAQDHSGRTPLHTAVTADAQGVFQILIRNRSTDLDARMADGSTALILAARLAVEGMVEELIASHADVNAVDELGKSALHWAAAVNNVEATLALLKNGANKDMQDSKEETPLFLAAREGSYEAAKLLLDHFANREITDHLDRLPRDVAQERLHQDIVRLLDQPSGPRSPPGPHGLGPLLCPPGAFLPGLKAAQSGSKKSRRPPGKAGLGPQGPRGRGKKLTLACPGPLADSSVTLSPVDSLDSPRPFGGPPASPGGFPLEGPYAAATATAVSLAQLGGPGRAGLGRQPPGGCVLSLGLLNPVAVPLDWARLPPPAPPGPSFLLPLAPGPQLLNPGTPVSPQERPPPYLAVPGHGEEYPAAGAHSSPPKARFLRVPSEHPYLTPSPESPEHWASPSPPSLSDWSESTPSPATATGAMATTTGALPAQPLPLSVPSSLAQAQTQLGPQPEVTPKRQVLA
# Chain of Neurogenic locus notch homolog protein 2 (Homo sapiens) (Q04721 whole entry, looked up, canonical isoform): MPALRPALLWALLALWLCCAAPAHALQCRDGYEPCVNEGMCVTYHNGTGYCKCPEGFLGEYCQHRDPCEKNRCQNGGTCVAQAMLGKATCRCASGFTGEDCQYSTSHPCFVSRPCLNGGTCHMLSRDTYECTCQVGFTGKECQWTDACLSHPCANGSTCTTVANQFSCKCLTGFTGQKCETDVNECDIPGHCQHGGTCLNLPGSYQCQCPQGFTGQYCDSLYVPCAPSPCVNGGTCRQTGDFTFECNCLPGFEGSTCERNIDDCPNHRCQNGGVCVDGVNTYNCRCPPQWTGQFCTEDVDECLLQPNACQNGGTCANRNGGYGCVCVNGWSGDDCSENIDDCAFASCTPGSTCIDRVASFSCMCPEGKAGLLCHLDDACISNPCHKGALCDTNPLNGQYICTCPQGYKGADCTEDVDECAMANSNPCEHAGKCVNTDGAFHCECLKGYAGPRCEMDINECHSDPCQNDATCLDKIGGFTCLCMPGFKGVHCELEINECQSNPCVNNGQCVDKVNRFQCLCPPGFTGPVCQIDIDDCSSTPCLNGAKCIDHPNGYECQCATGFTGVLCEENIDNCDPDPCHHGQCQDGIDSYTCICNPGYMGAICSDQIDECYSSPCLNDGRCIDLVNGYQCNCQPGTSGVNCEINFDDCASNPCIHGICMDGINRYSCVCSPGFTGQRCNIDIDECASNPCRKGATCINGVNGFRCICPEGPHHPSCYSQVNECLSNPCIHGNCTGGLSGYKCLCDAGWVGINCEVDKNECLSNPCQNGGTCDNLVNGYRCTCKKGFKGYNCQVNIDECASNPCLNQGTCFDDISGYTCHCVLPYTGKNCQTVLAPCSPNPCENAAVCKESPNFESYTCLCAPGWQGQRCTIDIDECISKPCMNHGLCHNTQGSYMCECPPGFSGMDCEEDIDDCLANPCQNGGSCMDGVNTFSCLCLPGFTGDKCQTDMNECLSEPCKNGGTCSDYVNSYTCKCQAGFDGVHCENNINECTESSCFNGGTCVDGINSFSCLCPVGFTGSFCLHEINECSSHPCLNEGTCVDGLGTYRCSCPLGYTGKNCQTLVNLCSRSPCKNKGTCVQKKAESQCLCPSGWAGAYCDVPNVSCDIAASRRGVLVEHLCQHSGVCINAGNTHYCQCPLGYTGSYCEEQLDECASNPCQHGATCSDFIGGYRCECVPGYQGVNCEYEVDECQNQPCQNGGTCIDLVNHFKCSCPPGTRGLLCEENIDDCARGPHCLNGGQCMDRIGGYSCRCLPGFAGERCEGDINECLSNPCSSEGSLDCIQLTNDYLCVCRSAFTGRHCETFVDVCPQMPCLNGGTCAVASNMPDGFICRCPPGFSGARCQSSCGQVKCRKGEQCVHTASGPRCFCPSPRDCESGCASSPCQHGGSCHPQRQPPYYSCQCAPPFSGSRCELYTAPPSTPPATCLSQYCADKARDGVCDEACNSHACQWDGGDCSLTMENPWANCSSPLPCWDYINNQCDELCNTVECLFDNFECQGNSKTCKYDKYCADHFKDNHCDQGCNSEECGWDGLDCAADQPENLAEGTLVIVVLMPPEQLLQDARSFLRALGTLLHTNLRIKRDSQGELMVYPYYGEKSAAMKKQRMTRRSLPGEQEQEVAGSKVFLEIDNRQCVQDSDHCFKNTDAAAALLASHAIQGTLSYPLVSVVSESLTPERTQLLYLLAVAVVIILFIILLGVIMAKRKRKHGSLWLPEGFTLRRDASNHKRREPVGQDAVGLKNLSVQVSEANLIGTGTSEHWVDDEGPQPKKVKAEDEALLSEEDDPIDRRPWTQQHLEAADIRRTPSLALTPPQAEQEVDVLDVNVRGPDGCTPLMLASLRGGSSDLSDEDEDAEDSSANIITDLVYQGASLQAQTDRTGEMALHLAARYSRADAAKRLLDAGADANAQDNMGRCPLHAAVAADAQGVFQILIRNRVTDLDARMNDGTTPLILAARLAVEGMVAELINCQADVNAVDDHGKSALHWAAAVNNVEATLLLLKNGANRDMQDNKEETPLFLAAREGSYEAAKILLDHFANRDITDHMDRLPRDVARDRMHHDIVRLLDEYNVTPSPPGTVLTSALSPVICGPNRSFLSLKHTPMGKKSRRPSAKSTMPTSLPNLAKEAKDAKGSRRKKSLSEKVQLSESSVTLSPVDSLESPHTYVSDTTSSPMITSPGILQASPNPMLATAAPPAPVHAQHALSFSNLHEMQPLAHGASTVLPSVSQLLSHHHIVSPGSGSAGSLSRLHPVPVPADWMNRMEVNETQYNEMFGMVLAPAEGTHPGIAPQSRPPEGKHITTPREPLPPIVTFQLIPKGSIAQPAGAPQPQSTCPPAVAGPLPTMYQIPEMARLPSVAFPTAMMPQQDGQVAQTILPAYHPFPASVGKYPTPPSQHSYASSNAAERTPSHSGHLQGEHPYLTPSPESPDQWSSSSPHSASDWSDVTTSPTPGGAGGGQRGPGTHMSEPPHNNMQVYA
SMILES,composite z-score [1],composite z-score [2],composite z-score [3],composite z-score [4],composite z-score [5],composite z-score [6],composite z-score [7],z-score [8],composite z-score [9],composite z-score [10],composite z-score [11],z-score [12],z-score [13],z-score [14],composite z-score [15],z-score [16],composite z-score [17],composite z-score [18],composite z-score [19],composite z-score [20]
COC(=O)C[C@@H]1C[C@H](C)[C@]2(O1)C(=O)N(Cc1ccccc1)c1ccc(NC(C)=O)cc12,-0.589,0.108,-0.144,0.315,0.381,-0.12,0.443,0.74 (inactive),-0.0507,0.0012,-0.509,0.498 (inactive),-1.1 (inactive),0.134 (inactive),0.053,0.827 (inactive),-0.166,0.571,0.107,-0.111
CC(C)=CCCC(C)=CC(O)C1C=CC2C(=O)N(c3ccccc3)C(=O)C2N1Nc1ccccc1 (stereo not given),0.475,0.135,0.155,1.16,1.64,1.17,1.06,-2.84 (inactive),1.6,0.0497,0.967,0.316 (inactive),0.171 (inactive),1.02 (inactive),2.89,-1.99 (inactive),0.201,-0.196,1.04,0.438
CO[C@H]1O[C@H](CO)[C@@H](OC(=O)Nc2ccc3c(c2)OCO3)[C@H](OC(=O)Nc2ccccc2)[C@H]1OC(=O)Nc1ccccc1,-0.142,0.436,0.0166,1,0.828,1.12,1.35,2.74 (inactive),0.697,-0.0645,1.54,1.67 (inactive),0.383 (inactive),1.76 (inactive),3.4,-0.703 (inactive),-0.0702,0.704,1.15,-0.0354
COc1cc(CO)ccc1OC(C)=O,-0.651,0.336,-0.0279,0.28,0.382,0.34,0.707,-0.847 (inactive),0.195,0.122,0.657,-2.07 (inactive),-1.44 (inactive),-0.377 (inactive),0.0135,1.14 (inactive),-0.332,0.601,0.317,-0.112
O=C1[C@]2(CO)C=C(Br)[C@@H](C[C@@H]2c2ccccc2)[C@@]12CO2,-0.333,-0.61,-0.0507,-0.0238,0.0861,0.251,0.245,1.2 (inactive),-0.0624,-0.134,-0.756,-0.904 (inactive),-3.06 (inactive),-0.666 (inactive),-0.556,0.0737 (inactive),-0.227,0.0401,0.224,-0.0828
